Data on 8 compounds can be found in PubChem BioAssay (Tox21).

Results filed as inconclusive are left out. A number with no mark means an inactive call. Active and inactive are the calls of the source. Unless noted, the call rests on the fitted dose curve; in most records, active means well fitted curve in the direction sought with a large enough effect in the repeat runs; inconclusive means weak or mixed curves; inactive means no such curve, though single readings can be large; an effect the other way counts as inactive or inconclusive.

Test [1] is described as follows: qHTS assay to identify small molecule antagonists of the thyroid receptor (TR) signaling pathway - cell viability counter screen (AID 743064). Further: nearly all actives have a fitted effect of over 50% in size. The method, boiled down:
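Plate GH3.TRE-Luc cells; incubate 4 h at 37 °C; add compound, then T3 to 1 nM final; incubate 23.5 h; add CellTiter-Fluor; incubate 30 min at 37 °C, 5% CO2; read fluorescence.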
Background: In qHTS, concentration-response curves come from the screen itself.

Test [2] is described as follows: qHTS assay to identify small molecule antagonists of the thyroid receptor (TR) signaling pathway (AID 743065). Further: series mostly up to about 70 µM; nearly all actives have a fitted effect of over 55% in size. The method, boiled down:
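GH3.TRE-Luc rat pituitary cells (two TREs driving luciferase) were dosed with compound, then stimulated with 1 nM T3 (final) for 23.5 h at 37 C. ONE-Glo luminescence was the read-out, with CellTiter-Fluor fluorescence as the cytotoxicity counter-screen.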

Test [3] relates to thyroid hormone receptor (rat, GH3 cells). As to the kind of experiment: qHTS assay to identify small molecule agonists of the thyroid receptor (TR) signaling pathway (AID 743066; calls by dose curve).
In test [4] the target is Estrogen receptor (Homo sapiens) (UniProt P03372). As to the kind of experiment: qHTS assay to identify small molecule antagonists of the estrogen receptor alpha (ER-alpha) signaling pathway (AID 743069; active means well fitted curve in the direction sought with a large enough effect in the signal ratio in the repeat runs, not every such curve was filed as active; the % refers to the signal ratio). The method, boiled down:
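Beta-lactamase FRET fluorescence is read after 2 hr at room temperature with LiveBLAzer B/G substrate. Before that, ER-alpha-bla HEK293 cells sit 4 hr after plating, then receive compound plus 17beta-estradiol and incubate 18 hr at 37C.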

Test [5] in a line: qHTS assay to identify small molecule antagonists of the estrogen receptor alpha (ER-alpha) signaling pathway - cell viability counter screen (AID 743074; calls by dose curve;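 further: HEK293 cells carrying ER-alpha-UAS-bla reporter stimulated with 17beta-estradiol; nearly all actives have a fitted effect of over 45% in size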).
For test [6], the target named is Estrogen receptor (Homo sapiens) (UniProt P03372). As to the kind of experiment: qHTS assay to identify small molecule agonists of the estrogen receptor alpha (ER-alpha) signaling pathway (AID 743075; calls by dose curve;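 further: HEK293 GripTite cells with ER-alpha and UAS-driven beta-lactamase reporter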; further: potency means the concentration at half of the fitted maximal effect).
Test [7] has the same target. As to the kind of experiment: qHTS assay to identify small molecule agonists of the estrogen receptor alpha (ER-alpha) signaling pathway using the BG1 cell line (AID 743079). Further: nearly all actives have a fitted effect of over 20% in size. Further: potency means the concentration at half of the fitted maximal effect.
Test [8] can be described thus: qHTS assay to identify small molecule antagonists of the estrogen receptor alpha (ER-alpha) signaling pathway using the BG1 cell line - cell viability counter screen (AID 743081).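 Further: compound given together with 17beta-estradiol as the ER stimulus; series mostly up to about 70 µM; nearly all actives have a fitted effect of over 45% in size.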
In test [9] the target is Aromatase (Homo sapiens) (UniProt P11511). As to the kind of experiment: qHTS assay to identify aromatase inhibitors (AID 743083). Further: series mostly up to about 70 µM; nearly all actives have a fitted effect of over 55% in size.
The nature of test [10]: qHTS assay to identify aromatase inhibitors - cell viability counter screen (AID 743084).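 Further: cells stimulated with testosterone during compound exposure; nearly all actives have a fitted effect of over 55% in size.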
Test [11] is described as follows: qHTS assay to identify small molecule that activate the aryl hydrocarbon receptor (AhR) signaling pathway - cell viability counter screen (AID 743086).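 Further: HepG2 liver cells carrying the AhR DRE luciferase reporter; series mostly up to about 70 µM; nearly all actives have a fitted effect of over 45% in size.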 Put shortly: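 HepG2-AhR-luc (HG2L7.5c1) cells, 4000/well, treated 24 h at 37 C with compound; viability measured as CellTiter-Fluor fluorescence after 30 min in the same wells as the luciferase read.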
Test [12] addresses Peroxisome proliferator-activated receptor gamma (Homo sapiens) (UniProt P37231). As to the kind of experiment: qHTS assay to identify small molecule agonists of the peroxisome proliferator-activated receptor gamma (PPARg) signaling pathway (AID 743094; active means well fitted activation curve with a large enough effect in the signal ratio in the repeat runs, not every such curve was filed as active; the % refers to the signal ratio). Put shortly:
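HEK293H PPARg-bla cells, 5 h settle at 37C/5% CO2; compound (DMSO) 17 h, 37C; B/G FRET substrate 1 h RT; fluorescence intensity read-out. qHTS format.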

Test [13] has the same target. As to the kind of experiment: qHTS assay to identify small molecule antagonists of the peroxisome proliferator-activated receptor gamma (PPARg) signaling pathway (AID 743191; calls by dose curve; further: series mostly up to about 63 µM; nearly all actives have a fitted effect of over 30% in size). Put shortly:
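GeneBLAzer PPARg UAS-bla HEK293H cells, 5 h post-plating, exposed to compounds 17 h at 37C. LiveBLAzer B/G FRET substrate added for 1 h at room temperature; beta-lactamase reporter read by fluorescence intensity.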

A short description of test [14]: qHTS assay to identify small molecule antagonists of the peroxisome proliferator-activated receptor gamma (PPARg) signaling pathway - cell viability counter screen (AID 743194). Further: nearly all actives have a fitted effect of over 55% in size. The method, boiled down: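 Cytotoxicity counter screen in PPARg-bla HEK293H cells, same wells as reporter assay. Compounds plus 50 nM rosiglitazone (final) for 17 h at 37 C, then viability read by CellTiter-Glo luminescence.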

Test [15] can be described thus: qHTS assay for small molecule agonists of the antioxidant response element (ARE) signaling pathway (AID 743202; active means well fitted activation curve with a large enough effect in the signal ratio in the repeat runs, not every such curve was filed as active; the % refers to the signal ratio). Put shortly: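 HepG2 ARE-bla reporter line, 2,000 cells/well; 5 h preincubation 37 C/5% CO2; compound (DMSO) 16 h 37 C; B/G FRET substrate 2 h RT; fluorescence intensity.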
Test [16] can be described thus: qHTS assay for small molecule agonists of the antioxidant response element (ARE) signaling pathway - cell viability counter screen (AID 743203; calls by dose curve; further: nearly all actives have a fitted effect of over 55% in size). Put shortly:
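Luminescence read-out (CellTiter-Glo, 30 min at room temperature) measured cell viability in the same wells as the ARE beta-lactamase reporter. HepG2 ARE-bla cells were treated with compounds for 16 hrs at 37C/5% CO2.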

The nature of test [17]: qHTS assay for small molecule activators of the heat shock response signaling pathway - cell viability counter screen (AID 743209). Further: nearly all actives have a fitted effect of over 50% in size. The method, boiled down: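 HSE-bla HeLa; 1500 cells/well; overnight 37 C, 5% CO2; compound 5 h 37 C; LiveBLAzer B/G substrate 2.5 h RT; CellTiter-Glo 30 min RT; luminescence.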
The nature of test [18]: qHTS assay for small molecule activators of the heat shock response signaling pathway (AID 743210; active means well fitted activation curve with a large enough effect in the signal ratio in the repeat runs, with a control signal flat, not every such curve was filed as active; the % refers to the signal ratio; further: series mostly up to about 63 µM). Put shortly: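 Beta-lactamase reporter read-out: FRET substrate fluorescence after 2.5 h at RT, following 5 h compound treatment at 37 C of HeLa cells carrying HSE-driven bla reporter; quantitative HTS format.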
The nature of test [19]: qHTS assay to identify small molecule antagonists of the estrogen receptor alpha (ER-alpha) signaling pathway using the BG1 cell line (AID 743080; calls by dose curve;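 further: BG1 cells stimulated with 17beta-estradiol alongside compound; series mostly up to about 70 µM; nearly all actives have a fitted effect of over 25% in size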). The method, boiled down: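 Seeding, 24 h rest, compound transfer from DMSO, 17beta-estradiol addition, 21.5 h incubation, CellTiter-Fluor (30 min, 37 C), then ONE-Glo (30 min, room temperature): this sequence was run on BG1-Luc-4E2 reporter cells.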

Test [20] addresses Aryl hydrocarbon receptor (Homo sapiens) (UniProt P35869). As to the kind of experiment: qHTS assay to identify small molecule that activate the aryl hydrocarbon receptor (AhR) signaling pathway (AID 743085). Further: nearly all actives have a fitted effect of over 15% in size. Further: potency means the concentration at half of the fitted maximal effect.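 On activation: HG2L7.5c1 human HepG2 liver cells with stably integrated DRE-driven firefly reporter; series mostly up to about 70 µM.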 Put shortly: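 Steps: seed HepG2-AhR-luc cells; allow 5 h at 37C; pin-transfer test compound or vehicle; incubate 24 h at 37C; add viability dye (30 min, 37C) and read fluorescence; add luciferase substrate (30 min, RT) and read luminescence.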

Sequence of Aryl hydrocarbon receptor (Homo sapiens) (P35869 whole entry, looked up): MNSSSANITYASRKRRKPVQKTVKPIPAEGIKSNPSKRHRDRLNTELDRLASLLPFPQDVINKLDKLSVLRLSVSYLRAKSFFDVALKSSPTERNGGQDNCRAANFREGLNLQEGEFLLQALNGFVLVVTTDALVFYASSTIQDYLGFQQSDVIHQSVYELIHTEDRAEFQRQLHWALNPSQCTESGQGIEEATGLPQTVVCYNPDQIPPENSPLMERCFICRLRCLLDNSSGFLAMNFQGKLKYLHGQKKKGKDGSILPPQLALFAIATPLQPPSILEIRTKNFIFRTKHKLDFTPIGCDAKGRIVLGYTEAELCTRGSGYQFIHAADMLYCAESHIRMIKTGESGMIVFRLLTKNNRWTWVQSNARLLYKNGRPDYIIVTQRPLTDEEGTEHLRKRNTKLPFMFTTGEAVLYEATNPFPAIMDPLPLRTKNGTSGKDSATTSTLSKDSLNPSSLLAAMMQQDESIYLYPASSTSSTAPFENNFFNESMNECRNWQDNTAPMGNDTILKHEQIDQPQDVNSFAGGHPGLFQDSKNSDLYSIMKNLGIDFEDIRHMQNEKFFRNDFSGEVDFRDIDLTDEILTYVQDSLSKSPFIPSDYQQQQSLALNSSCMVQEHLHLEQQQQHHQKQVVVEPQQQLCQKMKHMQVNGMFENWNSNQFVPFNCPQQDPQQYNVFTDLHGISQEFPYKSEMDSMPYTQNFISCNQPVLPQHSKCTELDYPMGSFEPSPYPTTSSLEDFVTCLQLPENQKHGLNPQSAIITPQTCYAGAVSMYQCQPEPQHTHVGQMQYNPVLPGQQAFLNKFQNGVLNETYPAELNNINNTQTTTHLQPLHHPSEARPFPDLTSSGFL
Sequence of Aromatase (Homo sapiens) (P11511 whole entry, looked up): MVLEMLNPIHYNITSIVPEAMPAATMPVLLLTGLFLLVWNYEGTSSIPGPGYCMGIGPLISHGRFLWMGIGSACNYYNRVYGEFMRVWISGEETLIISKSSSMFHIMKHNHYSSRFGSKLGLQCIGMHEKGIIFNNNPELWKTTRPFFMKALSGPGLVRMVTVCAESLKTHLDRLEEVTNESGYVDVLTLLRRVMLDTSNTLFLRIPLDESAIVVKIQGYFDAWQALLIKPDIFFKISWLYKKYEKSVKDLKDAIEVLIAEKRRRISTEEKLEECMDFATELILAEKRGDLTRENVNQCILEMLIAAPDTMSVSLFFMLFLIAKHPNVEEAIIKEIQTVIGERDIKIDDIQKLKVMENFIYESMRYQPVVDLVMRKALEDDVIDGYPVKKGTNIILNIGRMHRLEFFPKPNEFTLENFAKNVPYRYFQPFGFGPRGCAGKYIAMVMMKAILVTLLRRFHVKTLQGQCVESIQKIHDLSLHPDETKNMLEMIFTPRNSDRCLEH
Sequence of Estrogen receptor (Homo sapiens) (P03372 whole entry, looked up): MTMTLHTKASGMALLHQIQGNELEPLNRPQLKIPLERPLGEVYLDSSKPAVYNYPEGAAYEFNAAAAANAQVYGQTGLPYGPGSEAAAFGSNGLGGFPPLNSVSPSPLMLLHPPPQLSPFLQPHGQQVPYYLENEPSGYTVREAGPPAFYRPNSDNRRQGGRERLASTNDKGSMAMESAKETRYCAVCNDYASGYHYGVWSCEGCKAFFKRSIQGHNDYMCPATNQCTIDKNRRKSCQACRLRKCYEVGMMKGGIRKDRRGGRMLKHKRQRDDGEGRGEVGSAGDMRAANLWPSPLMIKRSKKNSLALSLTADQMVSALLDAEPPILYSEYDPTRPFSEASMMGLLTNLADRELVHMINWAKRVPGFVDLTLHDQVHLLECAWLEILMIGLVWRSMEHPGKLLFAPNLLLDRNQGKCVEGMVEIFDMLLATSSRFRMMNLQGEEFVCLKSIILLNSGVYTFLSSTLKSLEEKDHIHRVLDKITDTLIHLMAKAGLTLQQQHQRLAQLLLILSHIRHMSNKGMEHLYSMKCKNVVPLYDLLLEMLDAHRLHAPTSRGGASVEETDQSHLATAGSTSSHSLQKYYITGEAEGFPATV
Sequence of Peroxisome proliferator-activated receptor gamma (Homo sapiens) (P37231 whole entry, looked up): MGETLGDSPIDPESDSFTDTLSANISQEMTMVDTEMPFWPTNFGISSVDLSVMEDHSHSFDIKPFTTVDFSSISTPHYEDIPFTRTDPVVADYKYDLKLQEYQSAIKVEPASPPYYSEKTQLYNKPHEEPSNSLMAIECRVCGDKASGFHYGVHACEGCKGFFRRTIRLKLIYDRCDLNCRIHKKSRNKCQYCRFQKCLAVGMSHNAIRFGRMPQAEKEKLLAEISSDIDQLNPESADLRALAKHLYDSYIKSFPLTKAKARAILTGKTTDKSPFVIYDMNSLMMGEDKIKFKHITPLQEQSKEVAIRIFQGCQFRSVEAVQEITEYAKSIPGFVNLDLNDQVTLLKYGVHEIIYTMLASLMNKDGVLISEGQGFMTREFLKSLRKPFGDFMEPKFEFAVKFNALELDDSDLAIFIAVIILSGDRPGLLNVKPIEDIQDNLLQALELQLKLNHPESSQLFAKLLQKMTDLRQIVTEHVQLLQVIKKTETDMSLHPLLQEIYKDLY

Take `C[C@H]1[C@@H](c2ccccc2)NC(=O)N1C`: the Potency entry in test [1], in test [2], in test [6], in test [7], in test [8] and in test [10] was “inactive” in each case. Moreover, the Potency result in test [11], in test [12], in test [15] and in test [17] was “inactive” throughout. The compound was classed as inactive in [3], in test [4], in [5], in [9], in test [13] and in [14]. Moreover, the result in test [16] and in test [18] was inactive.
In the case of `CC12CCC(C1)C(C)(C)C2O` (stereo not given), the Potency entry in [1], in test [2], in test [6], in [7], in test [8] and in test [10] was “inactive” in each case. The Potency result in test [11], in test [12] and in test [17] was “inactive” throughout. Besides, the compound was classed as inactive in test [3], in test [4], in test [5], in test [19], in [9] and in test [13]. Besides, the outcome in [16] and in test [18] was inactive.
As for `COP(=O)(O)OP(=O)(O)OC`, the Potency result in test [1], in test [2], in test [6], in test [7], in test [8] and in test [10] was “inactive” in each case. Further, the Potency entry in test [20], in test [11], in test [12], in [15] and in test [17] was “inactive” each time. Besides, the compound was called inactive in test [3], in [4], in test [5], in test [19], in test [9] and in [14]. Also, the compound was classed as inactive in test [16] and in test [18].
As for `Cn1nnc2c(C(N)=O)ncn2c1=O`, the Potency result in test [1], in [2], in test [6], in test [7], in test [8] and in test [10] was “inactive” in each case. In addition, the Potency result in [20], in test [11], in test [12] and in test [15] was “inactive” throughout. Further, the result in test [3], in test [4], in test [5], in test [9], in [14] and in test [16] was inactive. Besides, the outcome in test [18] was inactive.
`O=C(NCN1CCOCC1)c1cnccn1`: the Potency entry in test [1], in [2], in test [6], in test [7], in test [8] and in test [10] was “inactive” in each case. The Potency result in test [20], in [11], in [12], in [15] and in test [17] was “inactive” in each case. Moreover, the call in test [3], in test [4], in test [5], in test [9], in test [13] and in test [14] was inactive. Also, the compound was called inactive in test [16].
With `CCC/C=C(\C=O)CC`, the Potency entry in test [1], in test [2], in test [6], in test [7], in test [8] and in test [10] was “inactive” in each case. In addition, the Potency result in [20], in [11], in test [15] and in test [17] was “inactive” each time. For the same compound, the compound was called inactive in test [3], in test [4], in test [5], in test [9], in test [14] and in test [16]. The call in test [18] was inactive.
In the case of `CCC(=O)c1c(O)cc(O)cc1O`, the Potency entry in test [1], in [2], in test [6], in [7], in test [8] and in test [10] was “inactive” each time. For the same compound, the Potency result in [11], in test [12] and in test [17] was “inactive” in each case. Besides, the call in test [3], in [4], in test [5], in [19], in test [9] and in test [13] was inactive. In addition, the result in test [14], in [16] and in test [18] was inactive.
As to `c1ccc(B(c2ccccc2)c2ccccc2)cc1`, the Potency entry in test [1], in test [2], in test [8], in [10], in test [11] and in test [12] was “inactive” in each case. The Potency result in [17] is “inactive”. Moreover, the result in [3], in test [4], in test [5], in test [9], in test [16] and in test [18] was inactive. Further, the Potency is 30.9 µM [activator] (active) in test [6], 34.3 µM (active) in [7] and 30.6 µM (active) in test [20].
